Measurements published in PubChem BioAssay (NCI).
This is part of a sample that, as a whole, favours compounds with a hit. Of some 83,000 tested, about 20% had one in any assay.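 Step 1: grow cells in 96-well plates. Step 2: add test compound at a single concentration. Step 3: incubate 48 h. Step 4: record percent growth.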 Active and inactive are the calls of the source. How the source made its calls: active means growth percent below 10; inactive means the rest.

Tests used:
Experiment in all cases: NCI-60 one-dose screen, 48 h (100 = growth as untreated, 0 = no growth, -100 = all killed)
Conditions in all cases: 10 µM unless noted
[1] = tested on: SK-MEL-2 melanoma
[2] = tested on: EKVX NSCLC
[3] = tested on: SN12C renal
[4] = tested on: UO-31 renal
[5] = tested on: TK-10 renal
[6] = tested on: ACHN renal
[7] = tested on: CAKI-1 renal
[8] = tested on: A498 renal
[9] = tested on: CCRF-CEM leukemia
[10] = tested on: MOLT-4 leukemia
[11] = tested on: SR leukemia
[12] = tested on: RPMI-8226 leukemia
[13] = tested on: OVCAR-8 ovarian
[14] = tested on: OVCAR-5 ovarian
[15] = tested on: OVCAR-4 ovarian
[16] = tested on: SK-OV-3 ovarian
[17] = tested on: IGROV1 ovarian
[18] = tested on: OVCAR-3 ovarian
[19] = tested on: HS 578T breast
[20] = tested on: NCI/ADR-RES ovarian

Measured: growth

COc1cccc2c(N=NC(=O)c3ccc(S(N)(=O)=O)cc3)c(O)[nH]c12
inactive: [1] 112% | [2] 98.4% | [3] 98.3% | [4] 76.7% | [5] 108% | [6] 105% | [7] 93.6% | [8] 94.8% | [9] 112% | [10] 109% | [11] 81.2% | [12] 103% | [13] 102% | [14] 106% | [15] 96.8% | [16] 107% | [17] 101% | [18] 114% | [19] 101% | [20] 105%

c1ccc2cc(Cn3c[n+](Cc4ccc5ccccc5c4)c4ccccc43)ccc2c1
inactive: [2] 13.9% | [4] 53.6% | [6] 46.2% | [7] 84.7% | [14] 22.3% | [20] 91.2%
active: [1] -61.7% | [3] 5.14% | [5] -72% | [8] -2.59% | [9] -13.1% | [10] -27.1% | [11] -66.7% | [12] -53.6% | [13] -47.9% | [15] -14.9% | [16] -0.377% | [17] -42.4% | [18] -50.8% | [19] 3.56%

CN(C)c1ccc(/C=C2/C=C(c3ccccc3)OC2=O)cc1
inactive: [1] 84.6% | [2] 109% | [3] 107% | [4] 73.7% | [5] 110% | [6] 97.1% | [7] 91.3% | [8] 95.8% | [9] 52.7% | [10] 49.7% | [11] 26.7% | [12] 84% | [13] 100% | [14] 108% | [15] 93.4% | [16] 93.9% | [17] 74.7% | [18] 73.7% | [19] 101% | [20] 73.1%

N#Cc1nc2c(S(=O)(=O)c3ccccc3)c(N)n(Cc3cccnc3)c2nc1C#N
inactive: [1] 111% | [2] 76.7% | [3] 138% | [4] 58.4% | [5] 99.2% | [6] 96.2% | [7] 96.3% | [8] 104% | [9] 35.3% | [10] 50% | [11] 36.1% | [12] 99.2% | [13] 70.9% | [14] 96.5% | [15] 92.4% | [16] 76.9% | [17] 46.1% | [18] 73.4% | [19] 59.5% | [20] 94.6%

COc1cc(-c2cc(-c3ccc(Nc4ncnc5cc(Cl)ccc45)cc3)nc(N3CCN(C)CC3)n2)cc(OC)c1OC
inactive: [1] 93.4% | [2] 102% | [3] 88.6% | [4] 23.4% | [5] 136% | [6] 75.4% | [7] 91% | [8] 102% | [9] 52.5% | [10] 58.1% | [11] 42.7% | [12] 76.2% | [13] 35.1% | [14] 103% | [15] 58.9% | [16] 114% | [17] 81.3% | [18] 105% | [19] 73.2% | [20] 85.3%

CCOC(=O)c1c(C)nc2c(c1N)CC(=O)N2Cc1cc(OC)c(OC)c(OC)c1
inactive: [1] 27% | [2] 51.6% | [3] 74% | [4] 62.2% | [5] 54.8% | [6] 64.9% | [7] 50.6% | [8] 35.8% | [9] 78.2% | [10] 52.1% | [11] 20.7% | [12] 40.9% | [13] 61.9% | [14] 93% | [15] 51.3% | [16] 57.2% | [17] 53.1% | [18] 23.5% | [19] 65.1% | [20] 17.6%

COc1ccc(C2=Nc3c(N)ncnc3NC(c3cccc(Nc4ccnc5cc(C(F)(F)F)ccc45)c3)C2)cc1 (stereo not given)
active: [11] 5.09%
inactive: [1] 73.7% | [2] 54% | [3] 63.9% | [4] 45.2% | [5] 95.6% | [6] 78.8% | [7] 61.5% | [8] 65.2% | [9] 42.4% | [10] 19.7% | [12] 11.8% | [13] 67.9% | [14] 92.3% | [15] 67.2% | [16] 69.3% | [17] 66.4% | [18] 78.2% | [19] 55.3% | [20] 65.3%

Cc1cc(C)cc(Nc2ccc([N+](=O)[O-])c(NCCN3CCOCC3)n2)c1
inactive: [1] 43.4% | [2] 66% | [3] 32.2% | [4] 23.1% | [5] 65% | [6] 30.4% | [7] 37.4% | [10] 10.3% | [11] 17% | [12] 11.5% | [13] 20% | [14] 52.9% | [15] 52.6% | [16] 50.3% | [17] 23.5% | [19] 21.6% | [20] 18.1%
active: [8] -0.289% | [9] 5.33% | [18] 2.95%

CC(C)(CO)N(CCO)CCO
inactive: [1] 100% | [2] 116% | [3] 99.1% | [4] 87.4% | [5] 95.5% | [6] 97.1% | [7] 100% | [8] 111% | [9] 92.8% | [10] 104% | [11] 99.5% | [12] 95% | [13] 110% | [14] 93.1% | [15] 110% | [16] 109% | [17] 113% | [18] 112% | [19] 113% | [20] 102%

Cn1cc(-c2csc(-c3cn(C)c4ccc(Br)cc34)n2)c2cnccc21
active: [2] -79.1% | [3] -91.5% | [4] -89.9% | [5] -75.7% | [6] -99.5% | [7] -82.2% | [9] -38.1% | [10] -58.9% | [11] -29.6% | [12] -37.3% | [13] -49.4% | [14] -67.3% | [15] -50.9% | [17] -91.5% | [18] -92.9% | [19] -40% | [20] -69.5%
inactive: [1] 47.7% | [8] 68.7% | [16] 96.5%

Cn1cccc1/C=C1\C(=O)Nc2ccccc21
inactive: [1] 114% | [2] 34.4% | [3] 94% | [4] 62.9% | [5] 72.2% | [6] 98.2% | [7] 86% | [8] 125% | [9] 104% | [10] 97.7% | [11] 72.8% | [12] 103% | [13] 107% | [14] 87.2% | [15] 48% | [16] 94.4% | [17] 76.3% | [18] 74.7% | [19] 101% | [20] 93.2%

O=C(CCCCCCN1CC(=O)N2[C@@H](c3ccc(Cl)cc3)c3[nH]c4ccccc4c3C[C@H]2C1=O)NO
inactive: [1] 80.7% | [2] 85.6% | [3] 65.7% | [4] 59.7% | [5] 110% | [6] 78.8% | [7] 60.9% | [8] 67.2% | [9] 18.7% | [10] 32.3% | [11] 20.2% | [12] 22.4% | [13] 57.7% | [14] 69.9% | [15] 59.3% | [16] 82.9% | [17] 53.8% | [18] 66.7% | [19] 67.9% | [20] 93%

CCN1CCN(CC(=O)Nc2nc3ccc(NCc4ccc(Br)cc4)cc3s2)CC1
active: [11] 0.987%
inactive: [1] 55.4% | [2] 68.2% | [3] 63.8% | [4] 59.5% | [5] 87% | [6] 74.6% | [7] 35.5% | [8] 88.8% | [9] 34.2% | [10] 31.7% | [12] 41.8% | [13] 81.8% | [14] 76% | [15] 72.9% | [16] 90% | [17] 86.8% | [18] 57.2% | [19] 81.3% | [20] 79.3%

COC(c1ccc2ccccc2c1)C(C)C(F)F (stereo not given)
inactive: [1] 97.8% | [2] 100% | [3] 98.2% | [4] 90.6% | [5] 86.4% | [6] 100% | [7] 95.9% | [8] 99.7% | [9] 62.2% | [10] 99.3% | [11] 92% | [12] 98.8% | [13] 99.4% | [14] 95.5% | [15] 109% | [16] 87.5% | [17] 100% | [18] 114% | [19] 116% | [20] 107%
